Screens deposited in PubChem by National Center for Advancing Translational Sciences (NCATS).
Most compounds without a hit are left out; they make up all but 11% or so of the library.
HP1b binding inh = HP1-beta chromodomain-methylated histone interaction inhibition; Potency, µM (highest dose often 114 µM), hits mostly inhibitors; 390,000 tested, 0.56% active; P83916; AID 540317; AlphaScreen HP1-beta / biotin-H3K9me3 peptide binding; note: nearly all actives have a fitted effect of over 70% in size
Target sequence (P83916 whole entry, looked up): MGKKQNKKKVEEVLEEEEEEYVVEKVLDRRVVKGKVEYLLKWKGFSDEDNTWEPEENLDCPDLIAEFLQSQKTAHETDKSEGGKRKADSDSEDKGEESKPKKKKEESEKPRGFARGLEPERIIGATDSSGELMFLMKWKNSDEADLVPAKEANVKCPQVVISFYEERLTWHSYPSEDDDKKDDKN
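HP1-beta protein (50 nM final) preincubated 30 min at room temperature with biotinylated H3(1-18)K9me3 peptide (50 nM) in PBS pH 7.4, 0.01% Tween-20, then compound added for 30 min. AlphaScreen streptavidin donor/nickel chelate acceptor beads (10 ug/mL final), 30 min dark, luminescence read.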
JMJD2A Tudor = blocks the human JMJD2A Tudor domain; O75164; AlphaScreen JMJD2A-Tudor / H3K4me3 peptide binding; Potency, µM (doses to about 114 µM), actives largely listed as inhibitors; 390,000 tested, 4.4% active; AID 504339; note: nearly all actives have a fitted effect of over 50% in size
BAZ2B block = BAZ2B (human) inhibition; Potency, µM (titrated, usually from 114 µM), hits mostly inhibitors; AlphaScreen BAZ2B-H3K14Ac peptide displacement; 360,000 tested, 4.4% active; Q9UIF8; note: nearly all actives have a fitted effect of over 60% in size
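Compounds, titrated to a top concentration of 110 uM, were incubated 30 min at room temperature with preformed BAZ2B/acetyl-K14 H3 peptide complex (50 nM each). Proximity signal was measured by AlphaScreen after 20 min with beads.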
L3MBTL1 block = inhibitors of human L3MBTL1; AlphaScreen L3MBTL1–H3K9me1 peptide binding; Potency, µM (series often up to 57.1 µM), most hits filed as inhibitors; 230,000 tested, 0.66% active; note: nearly all actives have a fitted effect of over 60% in size
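L3MBTL1 50 nM + b-AHA-H3(1-15)K9me1 75 nM, 30 min RT; compound added, 30 min RT; streptavidin donor/Ni-chelate acceptor beads 10 ug/mL each final, 30 min RT dark; AlphaScreen read.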
G9a inh = blocks human histone lysine methyltransferase G9a. Q96KQ7. 350,000 tested, 8.8% active. Potency, µM (series often up to 102 µM), most hits filed as inhibitors. G9a H3K9 monomethylation, AlphaScreen, 2 h; note: nearly all actives have a fitted effect of over 75% in size
Target sequence (Q96KQ7 913-1193 limits assumed): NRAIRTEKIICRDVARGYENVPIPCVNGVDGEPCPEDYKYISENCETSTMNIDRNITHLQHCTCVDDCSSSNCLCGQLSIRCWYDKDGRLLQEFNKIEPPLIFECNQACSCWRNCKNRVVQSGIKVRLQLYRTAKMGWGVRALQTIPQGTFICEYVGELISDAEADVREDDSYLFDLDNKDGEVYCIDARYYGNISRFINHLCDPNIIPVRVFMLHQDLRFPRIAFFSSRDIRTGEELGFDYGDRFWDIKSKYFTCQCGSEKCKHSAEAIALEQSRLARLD
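Enzyme 20 nM + cpd, 15 min RT; add b-H3K9 pep 500 nM / SAM 20 uM; 2 h RT; anti-H3K9me1 Ab 0.5 ug/mL + SA donor / anti-rabbit acceptor beads 20 ug/mL each, 10 min; AlphaScreen read.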
Hits are given with their value; i = inactive; ? = inconclusive; nt = no result given; ! = not confirmed by another sample; [ ] = remark or other dose. Calls come from the whole dose curve; as a rule, active = well fitted inhibition curve with a large enough effect; inconclusive = small, poorly fitted or top-dose-only effect; inactive = no such curve, though single readings can be large or run the other way.

SMILES | HP1b binding inh | JMJD2A Tudor | BAZ2B block | L3MBTL1 block | G9a inh
CCCCC/C=C\C/C=C\C/C=C\C/C=C\CCCC(=O)NCC(=O)O | nt | nt | nt | nt | 11.9µM!
COc1ccc(N=Cc2c(O)n(-c3ccc(C)cc3)c(=O)[nH]c2=O)cc1 | i | i | i | i | i
COc1ccc(CCNc2nccn(-c3ccc(C)c(C)c3)c2=O)cc1OC | ? | i | 45µM | nt | ?
Nc1nc2ccc(Cl)cc2c2nc(-c3ccco3)nn12 | nt | nt | i | nt | 2.51µM!
O=[N+]([O-])c1cc(O)c(O)c([N+](=O)[O-])c1 | i | i | ? | i | 7.94µM!
O=C1Nc2ccccc2C1Cc1nc2ccccc2c(=O)n1-c1ccccc1 (stereo unspecified) | i | i[11.4 µM] | 79.4µM | nt | i
CCOc1ccc(CCNC(=O)c2cc3c(-c4cccc(OC)c4)nn(C)c3s2)cc1OCC | i | i | nt | nt | ?
CN1C(=O)/C(=C/C=C/c2ccco2)C(=O)NC1=S | 11µM | ? | 32µM | nt | 2.8µM
CCCC12CN3CC(CCC)(CN(C1)C3c1ccccn1)C2=O (stereo unspecified) | i | 25.1µM | 20µM | nt | i[12.7 µM]
O=C(OC1CC2CCC(N2)C1C(=O)O)c1ccccc1 (stereo unspecified) | i | 89.1µM | nt | i | nt
O=c1c2ccccc2[se]n1-c1ccccc1 | ? | 8.9µM | 1.4µM | i | 1.4µM!
CC(C)C[C@H]1C(=O)N2CCC[C@H]2[C@]2(O)O[C@](NC(=O)[C@@H]3C=C4c5cccc6[nH]c(Br)c(c56)C[C@H]4N(C)C3)(C(C)C)C(=O)N12 | nt | nt | nt | nt | 23.8µM
COc1ccc(-n2c(/C=C/c3ccc(O)c(O)c3)nc3ccccc3c2=O)cc1 | i | ? | ? | nt | 32µM
CCN(CC)CCO[C@H]1CC[C@@]2(C)C(=CC[C@@H]3[C@H]2CC[C@]2(C)C(=O)CC[C@H]32)C1 | nt | nt | nt | nt | i[12.7 µM]
[Cl-].[Cl-].[Hg+2] | nt | nt | nt | nt | 1.26µM
O=C(NC1CC2CCCC(C1)N2)c1ccccc1 (stereo unspecified) | i | i | i | i | nt
O=c1[nH]c(O)c(N=Nc2cc([N+](=O)[O-])ccc2O)c(=O)[nH]1 | ? | 89.1µM | 50.1µM | i | 44.7µM
CC(=O)c1c(COC(=O)c2cccnc2)nc2ccccc2[n+]1[O-] | i | i | i | i | 10µM
COc1ccc(CN2CC=C(c3ccc(F)cc3)CC2)cc1Br | i | i | i | i | i
CC(Cc1ccccc1)NCC(=O)Nc1cc(N(C)C)nc2ccccc12 (stereo unspecified) | ? | 1.12µM | 35.5µM | nt | ?
O=C(NC(O)C(Cl)(Cl)Cl)NC(O)C(Cl)(Cl)Cl (stereo unspecified) | nt | nt | nt | nt | i[12.7 µM]
O=C(O)[C@H]1[C@H]2CN[C@H](C(=O)O)[C@H]21 | nt | nt | nt | nt | i
Cn1c(=O)oc2cc(NC(=O)CCl)ccc21 | i | i | i | nt | i[12.7 µM]
COc1ccc(OCC#CCN2CCC(C)CC2)cc1 | 35µM | i | 28µM | i | 8.9µM
O=S(c1ccccc1)c1ccccc1 | i | i | nt | nt | nt
SMILES | HP1b binding inh | JMJD2A Tudor | BAZ2B block | L3MBTL1 block | G9a inh
Cc1ccnc(NS(=O)(=O)c2ccc(N=Cc3c(O)n(C)c(=O)n(C)c3=O)cc2)n1 | i | i | ? | i | 44.7µM
Cc1ccccc1-n1c(CNc2ccccc2)nc2ccccc2c1=O | i | i | nt | nt | nt
CC1=C2C[C@H]3[C@@H](CC=C4C[C@@H](O)CC[C@@]43C)[C@@H]2CC[C@]12O[C@@H]1C[C@H](C)CN[C@H]1C2C (stereo partly specified) | nt | nt | nt | nt | i
O=C(Nc1ccc(Br)cc1C(=O)O)c1ccc2c(c1)C(=O)N(Cc1ccccc1)C2=O | i | 50.1µM | ? | nt | i
NC(=NCc1ccc(Cl)cc1)SCCCc1cnc[nH]1 | nt | nt | nt | nt | i
CSc1cccc(NC(=O)C2CCN(C(=O)c3cnn(-c4ccccc4)c3-n3cccc3)CC2)c1 | i | i | ? | nt | ?
COc1ccc(CCNCc2sccc2C)cc1OC | i | i | i | i | i
CC(=O)c1ccc2c(c1)C1C(Cl)C(Sc3ccccc3[N+](=O)[O-])CC1C(c1ccccc1[N+](=O)[O-])N2 (stereo unspecified) | i | i | i | i | ?
COc1ccccc1NC(=O)CCn1cnc2onc(-c3ccc(F)cc3)c2c1=O | i | i | i | nt | i
CC(=O)c1cccc(OCC(O)CN2CC=C(c3ccccc3)CC2)c1 (stereo unspecified) | i | 2.82µM | 70.8µM | i | ?
CC(C)CN1CCCC2(CCN(C(=O)c3ccncc3)CC2)C1 | nt | nt | nt | nt | i[12.7 µM]
CC(=O)c1ccc2c(c1)C1C(Cl)C(Sc3ccccc3[N+](=O)[O-])CC1C(c1ccccc1)N2 (stereo unspecified) | i | 45µM | 45µM | i | 10µM
C#CC1(O)CCC2C3CCC4=CC(=O)CCC4(C)C3CCC21C (stereo unspecified) | nt | nt | nt | nt | i[2.33 µM]
CCOC(=O)[C@]12Cc3cc(N(C)C)ccc3[C@H]1N(Cc1ccccc1)C(=O)c1ccccc12 | i | 15.8µM | nt | nt | nt
COc1ccc(N2C(=O)NC(=O)/C(=C/c3cccc(OC(=O)c4cccs4)c3)C2=O)cc1Cl | i | i | 79µM | i | 10µM
Cc1cccc(N2C(=O)NC(=O)/C(=C\C=C\c3ccco3)C2=O)c1 | i | ? | ? | ? | 4µM
CC[N@+]1(C)CCC[C@@H](OC(=O)C(O)(c2ccccc2)c2ccccc2)C1 | nt | nt | nt | nt | i[21.5 µM]
Cn1c(O)c(C2=NNC(c3ccc(Cl)cc3)C2)c(=O)n(C)c1=O (stereo unspecified) | i | i | 44.7µM | i | nt
O=[N+]([O-])c1cc(-n2cnnn2)c(O)c([N+](=O)[O-])c1 | i | i[11.4 µM] | i | i | 50.1µM
Cc1cc(Br)c(NC(=O)CN2CC=C(c3ccccc3)CC2)c(Br)c1 | i | i | nt | i | i
Cc1ccccc1-n1c(-c2ccc([N+](=O)[O-])cc2)nc2ccccc2c1=O | i | i | i | i | 71µM
Cc1nn(CCC#N)c2c1P(=S)(N1CCCC1)OC(c1ccc(F)cc1)=N2 (stereo unspecified) | 14µM | ? | ? | i | 16µM
O=c1c2ccccc2nc(-c2ccco2)n1-c1ccccc1 | i | i | i | i | ?
CC(N)(COP(=O)(O)Oc1ccccc1)C(=O)O (stereo unspecified) | nt | nt | nt | nt | i
CN(c1ccccc1)S(=O)(=O)c1ccc2ccccc2c1 | i | i | i | i | i
SMILES | HP1b binding inh | JMJD2A Tudor | BAZ2B block | L3MBTL1 block | G9a inh
C[C@H]1C(=O)O[C@@H]2CCN3CC=C(COC(=O)[C@@](C)(O)[C@@]1(C)O)[C@H]23 | nt | nt | nt | nt | i[21.5 µM]
Cc1ccc(N2C(=O)NC(=O)C(CCc3ccccn3)(Cc3ccc(F)cc3)C2=O)cc1 (stereo unspecified) | i | i | i | i | i
O=C(Cc1coc2cc3c(cc12)CCC3)OCC(=O)N1CCCC1=O | i | i | ? | nt | i
COC(=O)/C=C/C(=O)N[C@@H]1CC[C@@]2(O)[C@H]3Cc4ccc(O)c5c4[C@@]2(CCN3CC2CC2)[C@H]1O5 | nt | nt | nt | nt | i
NCC(CC(=O)O)c1ccc(Cl)s1 (stereo unspecified) | nt | nt | nt | nt | i
Cc1c(Cl)cccc1NC(=O)CN1C(=O)C(C)N=C(c2ccccc2)c2ccccc21 (stereo unspecified) | i | i | nt | nt | i
COc1ccc2[nH]c3c(c2c1)CCN=C3C | i | 35.5µM | 44.7µM | i | 8.91µM
